In PubChem BioAssay AID1852 (Sanford-Burnham Center for Chemical Genomics, 2009) one finds inhibition data, which are given here for 58 molecules.

Structures are written as SMILES. The whole screen tested about 2,500 compounds, of which about 1,100 (44%) were called active. So high a share suggests a set chosen from earlier hits. This is one part of the list. Unmarked numbers belong to inactive results.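 How the source made its calls: active means inhibition above 50% at 4 µM in the single-point screen; inactive means inhibition of 50% or less.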

A short description of this assay: blockers of TNF-a NF-kB luciferase induction – cell-based, HEK293T NF-kB-Luc, luminescence, selectivity assay for NOD1/NOD2 signaling inhibitor project, primary screen (AID 1852). Conditions: TNF-a induced, 14 h, at 4 µM, stronger effect = higher value.
As to `CN(C)/C=C/c1c([N+](=O)[O-])c2ccc(O)cc2n1-c1ccccc1`, the inhibition was 83.5% (active).
`c1cnc(N2CCN(c3ccc4ccccc4n3)CC2)nc1`: the inhibition is -118%.
The figure for `CC(C)CCn1c(Sc2nc3ccccc3o2)nc2c1c(=O)[nH]c(=O)n2C` is 26.6%.
In the case of `Cc1ccccc1C(=O)N1CCN(c2ccccn2)CC1`, the inhibition was 48.2%.
As for `CCn1cc(CN2CCCC(C(=O)c3ccc(-c4ccccc4)cc3)C2)cn1` (stereo not drawn), the inhibition is 5.2%.
As to `CCCS(=O)(=O)c1cnc(C2COc3ccccc3O2)nc1N` (stereo not drawn), the inhibition is 48.4%.
With `CCCCn1c(SCC(=O)Nc2nnc(C(C)C)s2)nc2c1c(=O)n(C)c(=O)n2C`, the inhibition is 54.3% (active).
As for `CCCCCCCn1c2c(c(=N)c3c1CCC3)CCCC2`, the inhibition is 76.9% (active).
For the molecule `O=C(/C=C/c1ccncc1)c1ccc2c(c1)OCCO2`, the inhibition was -1.4%.
For `C/C(=N\NC(=O)c1cccc2ccccc12)c1ccccn1`, the inhibition is 103% (active).
With `COC(=O)c1ccc2c(=O)[nH]c(CCl)nc2c1`, the inhibition was 43.1%.
The figure for `CC1CCCCC1NC(=O)NC(=O)CCl` (stereo not drawn) is 68.1% (active); for `COc1ccc(NC(=O)c2c(Nc3ccccc3)sc(C(=O)c3ccc(F)cc3)c2N)cc1` it is 10%; for `CCCCN(CC)S(=O)(=O)c1ccc(C(=O)Nc2nnc(-c3ccccc3Cl)o2)cc1` it is 59.6% (active).
In the case of `c1ccc(-c2csc(Nc3ccc4c(c3)OCCO4)n2)cc1`, the inhibition is -211%.
Regarding `C/C(=N\NC(=O)c1cc(-c2cccs2)nc2ccccc12)c1ccccn1`, the inhibition is 106% (active).
The value for `COc1cc(OC)c(OC)cc1/C=C1\CCC/C(=C\c2cc(OC)c(OC)cc2OC)C1=O` was 41.8%.
Turning to `CCC(C)(C)c1ccc(OCCCC[n+]2cccc(C)c2)c(C(C)(C)CC)c1`, the inhibition was 41.5%.
The figure for `Cn1c(=O)c2c(nc(NCc3ccco3)n2C/C=C/c2ccccc2)n(C)c1=O` is 78.2% (active); for `CCCn1c(C)cc(C(=O)COc2ccc(C)nc2[N+](=O)[O-])c1C` it is -16.5%; for `Cc1ccc2c(c1)-c1ncc(C(=O)c3cc(Br)ccc3O)cc1CO2` it is 36.7%.
Take `COc1ccc(NS(=O)(=O)c2cccc(NC(=O)c3ccc(Cl)nc3)c2)cc1`: the inhibition was 42%.
Take `O=C(CCl)Nc1cc(SCC(O)CO)cc([N+](=O)[O-])c1` (stereo not drawn): the inhibition was 96.6% (active).
Take `Cn1ncc2c(N3CCN(c4ccc(Cl)c(Cl)c4)CC3)ncnc21`: the inhibition is 104% (active).
As for `O=C1C=C(Nc2ccccc2O)c2ccccc2C1=O`, the inhibition was 38.6%.
For `CN(C)c1ccc(C(=O)Nc2nnc(-c3ccc(Cl)cc3)o2)cc1`, the inhibition is 106% (active).
The value for `O=C(NCc1cccs1)c1nc2c(nnn2Cc2ccccc2Cl)c(=O)[nH]1` was 98.2% (active); that for `Cc1ccc(S(=O)(=O)N2CCN(c3ncnc4sccc34)CC2)cc1` was 52.6% (active).
Regarding `CCN1CCN(Cc2ccc(NC(=O)c3ccc(C)c(/C=C/c4cnc(Nc5cc(N6CCNCC6)nc(C)n5)cn4)c3)cc2C(F)(F)F)CC1`, the inhibition is -16%.
For the molecule `N#Cc1c(-c2cccs2)nc(SCc2ccc(Cl)cc2)[nH]c1=O`, the inhibition is 31.4%.
On to `CCOC(=O)C1=C(Cc2ccc(Cl)cc2)C(=O)c2ccccc2C1=O`, for which the inhibition was 7.7%.
The figure for `Cc1cccc(C(=O)Nc2scc(CC(C)C)c2C(=O)O)c1` is -33.5%; for `Oc1c(Cl)cc(Cl)cc1/C=C/c1ccc2cccc(O)c2n1` it is 37.4%.
The figure for `COc1cccc(/C=C2/SC(=S)N(CCCC(=O)Nc3ccc(O)cc3)C2=O)c1` is 19.5%; for `CC(=O)c1cn(CCOc2ccccc2C)c2ccccc12` it is 46.6%; for `CCN(CC)c1nc(N2CCOCC2)nc2ccccc12` it is 2%.
As for `Cc1ccc(Nc2cc(C)nn2-c2nc(C)cc(=O)[nH]2)cc1`, the inhibition was 107% (active).
The value for `CC(C)(C)c1ccc(-c2noc(CCC(N)=O)n2)cc1` was 73.6% (active); that for `COC(=O)c1ccccc1NC(=O)C1CCCN(S(=O)(=O)c2ccc(F)cc2)C1` (stereo not drawn) was 21.7%.
Turning to `COc1ccc(S(=O)(=O)n2ccc(C(C)Oc3ccc(-c4ccccc4)c(F)c3)n2)cc1` (stereo not drawn), the inhibition was 20.1%.
The value for `COc1ccc(-c2c[n+]3c(n2-c2ccc(C)cc2)CCCCC3)cc1` was 50.3% (active).
The figure for `Cc1ccc2[nH]c3c(N4CCc5ccccc5C4)ncnc3c2c1` is 83.8% (active); for `Cc1cccc(/C=N/NC(=O)c2cccc([N+](=O)[O-])c2)n1` it is 97.4% (active); for `Cc1cc(OCc2ccc(C(=O)Nc3ccc(C(=O)O)cc3)o2)ccc1Cl` it is -32.8%.
The value for `CNC(=S)N(CCc1c(C)[nH]c2ccc(Cl)cc12)Cc1cc(OC)c(OC)c(OC)c1` was 36.1%.
Regarding `Cc1ccc(S(=O)(=O)Nc2ccccc2/C=N/c2nc3ccccc3n2C)cc1`, the inhibition was 89.4% (active).
The figure for `CC(C)(C)CC(=O)Nc1ccc(S(=O)(=O)N2CCCC2)cc1` is 15.8%; for `COc1ccc(CN(C)Cc2nc(Cc3cccc(F)c3)no2)c2cccnc12` it is 48.3%.
As to `Cc1nc2ccc(NC(=O)c3cc(S(=O)(=O)N(C)c4ccccc4)ccc3Cl)cc2s1`, the inhibition is 54.6% (active).
The figure for `O=C(/C=C/c1ccc(Cl)cc1Cl)N1CCN(c2ccccc2[N+](=O)[O-])CC1` is -38.9%; for `Cc1c(Cc2ccccc2)c(=O)oc2cc(O)cc(O)c12` it is -8.9%; for `COc1ccc(-c2cc3nc(CCl)[nH]c(=O)c3s2)cc1` it is 25.2%.
Take `Cc1[nH]c2ccccc2c1C(=O)CCl`: the inhibition is 95.3% (active).
For the molecule `Cc1ccc(-c2csc(NC(=O)c3ccc4c(=O)n5c(nc4c3)CCCCC5)n2)cc1`, the inhibition is 97.1% (active).
Turning to `O=c1c(Cl)c(Cl)cnn1Cc1ccc(F)cc1`, the inhibition is 33.4%.
As to `O=C(CNC(=O)OCc1ccccc1)Oc1cc2oc(=O)cc(-c3ccccc3)c2cc1Cl`, the inhibition is 83.1% (active).
The value for `COc1ccc(CCNc2cc(N3CCN(C(=O)c4ccccc4F)CC3)ccc2[N+](=O)[O-])cc1OC` was 85.7% (active); that for `COc1ccc(/C=C/c2cc(-c3ccc(C)cc3)o[n+]2C)cc1` was 30.9%.

Broadly, the inhibition is the relative decrease from the control value, in per cent.
